RORgamma inh = blocks mouse ROR gamma transcriptional activity; P51450; Drosophila S2 Gal4-RORgamma UAS-luciferase reporter, 20 h; Potency, µM (titrated, usually from 53.6 µM), actives largely listed as inhibitors; hit rate 5.4% among 310,000; also: nearly all actives have a fitted effect of over 60% in size
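Drosophila S2 cells stably expressing Gal4-DBD/mouse RORγ fusion under metallothionein promoter plus UAS-luciferase; compound 1 h, then 700 uM CuSO4 induction for 20 h at ambient temperature; inhibition read as reduced luminescence.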
Gal4-VP16 FLuc = Gal4-VP16 reporter inhibition counter-screen; Drosophila S2 Gal4-VP16 UAS-luciferase, luminescence, 20 h; Potency, µM (top dose mostly 53.6 µM), actives largely listed as inhibitors; hit rate 3.5% among 310,000; AID 2546;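 also: Gal4-VP16 expression switched on by copper sulfate through the metallothionein promoter; nearly all actives have a fitted effect of over 50% in size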
TDP1 cell noCPT = qHTS for Inhibitors of human tyrosyl-DNA phosphodiesterase 1 (TDP1): qHTS in cells in absence of CPT. hit rate 15% among 420,000. DT40 Tdp1-/- hTDP1 cells, no CPT, ATP luminescence, 48 h. Potency, µM (top dose mostly 46.2 µM), most hits filed as inhibitors; also: nearly all actives have a fitted effect of over 55% in size
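A cellular qHTS used chicken DT40 cells lacking endogenous Tdp1 but carrying stably transfected human TDP1. Compounds were applied without camptothecin, and cell growth kinetics were judged by ATP-dependent luminescence after ≥48 hr.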
TDP1 inh = TDP1 (human) enzyme inhibition. Q9NUW8. recombinant TDP1, AlphaScreen DNA substrate cleavage. Potency, µM (doses to about 130 µM), actives largely listed as inhibitors. hit rate 0.28% among 350,000. AID 485290; also: nearly all actives have a fitted effect of over 40% in size
Target sequence (Q9NUW8 whole entry, looked up): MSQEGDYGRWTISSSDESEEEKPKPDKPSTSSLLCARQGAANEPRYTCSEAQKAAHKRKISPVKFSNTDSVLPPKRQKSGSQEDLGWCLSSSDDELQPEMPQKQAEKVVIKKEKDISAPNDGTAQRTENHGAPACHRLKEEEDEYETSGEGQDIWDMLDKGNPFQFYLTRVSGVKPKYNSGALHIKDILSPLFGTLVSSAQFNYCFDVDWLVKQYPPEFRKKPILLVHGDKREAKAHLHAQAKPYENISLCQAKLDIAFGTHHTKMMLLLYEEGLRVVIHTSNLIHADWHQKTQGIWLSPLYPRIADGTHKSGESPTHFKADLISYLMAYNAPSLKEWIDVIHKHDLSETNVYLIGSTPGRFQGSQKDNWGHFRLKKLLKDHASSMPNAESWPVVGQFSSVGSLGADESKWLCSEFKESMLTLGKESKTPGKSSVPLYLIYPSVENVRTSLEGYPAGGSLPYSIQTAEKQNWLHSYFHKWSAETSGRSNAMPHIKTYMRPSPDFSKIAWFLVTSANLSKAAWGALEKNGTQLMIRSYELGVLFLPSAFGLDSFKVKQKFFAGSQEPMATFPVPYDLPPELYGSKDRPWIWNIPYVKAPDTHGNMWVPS
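Recombinant E. coli-expressed Tdp1 (1 nM) preincubated with compound 15 min at RT, then 5'-biotin/3'-phosphotyrosine-FITC DNA substrate (15 nM) added for 5 min. AlphaScreen beads (10 ug/ml) added, 10 min RT; tyrosine-FITC cleavage read as signal loss.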
TDP1 cell CPT = DT40-hTDP1 cell growth loss with CPT. AID 686979. chicken DT40 Tdp1-/-;hTDP1 cells + 20 nM CPT, ATP luminescence, 48 h. hit rate 12% among 420,000. Potency, µM (doses to about 46.2 µM), hits mostly inhibitors; also: nearly all actives have a fitted effect of over 55% in size
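Cell growth measured by CellTiter-Glo luminescence after a minimum 48 h, 37 C compound exposure with 20 nM CPT in Tdp1-knockout DT40 cells stably expressing hTDP1, seeded 400/well; qHTS titration format.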
Large screens that a line does not name were inactive. Shown are actives, neighbours in structure and some others; about 19% of the full set was active somewhere. Calls follow the shape of the dose curve; as a rule, active = well fitted curve in the direction sought with a large enough effect; inconclusive = small, poorly fitted or top-dose-only effect, or another doubt; inactive = no such curve, though single readings can be large; an effect the other way counts as inactive or inconclusive.

CCCCC[C@H](O)/C=C/C1C(=O)C=C[C@H]1C/C=C\CCCC(=O)OC (stereo partly drawn)	TDP1 cell noCPT 7.3µM, TDP1 cell CPT 5.8µM (no result: RORgamma inh, Gal4-VP16 FLuc, TDP1 inh)
O=C(NNc1cccc(Cl)n1)c1c(Cl)cccc1Cl	none
CO/N=C1\CCn2c1c(C)c1ccccc12	none
Cc1ccc(C)c(N2CCN(C(=O)c3cc4sccc4n3C)CC2)c1	Gal4-VP16 FLuc inconclusive, TDP1 cell noCPT inconclusive, TDP1 cell CPT inconclusive
COC(C[C@H]1O[C@H]1[C@H](O)[C@@H](C)OCc1ccccc1)OC	none
CC1CCN(C(=O)COC(=O)/C=C/c2ccco2)CC1	TDP1 cell noCPT inconclusive, TDP1 inh 20µM (no result: RORgamma inh, Gal4-VP16 FLuc)
CC(=O)c1c(O)cc(O)cc1CC(=O)O	none
COc1cc(CNCCO)ccc1OCCc1ccccc1	Gal4-VP16 FLuc inconclusive, TDP1 cell noCPT 26µM, TDP1 cell CPT inconclusive
CCOC(=O)C1(CC2CC2)CCN(Cc2cn(C)c3ccccc23)CC1	RORgamma inh inconclusive, Gal4-VP16 FLuc inconclusive, TDP1 cell noCPT 18µM, TDP1 cell CPT 21µM
Cc1sc(NC(=O)c2ccco2)c(CN2CCN(c3ccc(F)cc3)CC2)c1C	TDP1 cell noCPT 11.6µM, TDP1 cell CPT 20.6µM
O=C(NC(=S)Nc1ccccc1N1CCCCC1)c1ccco1	RORgamma inh 3.2µM, Gal4-VP16 FLuc 4µM, TDP1 cell noCPT inconclusive, TDP1 cell CPT 15µM
O=C1CC(SC(=Nc2ccccc2)Nc2ccccc2)C(=O)N1c1cccc(Cl)c1 (stereo not drawn)	RORgamma inh inconclusive, TDP1 cell noCPT 18µM, TDP1 cell CPT inconclusive
CSc1nsc(SC)c1C(=O)N1CCN(S(=O)(=O)c2ccc(C)cc2)C1C (stereo not drawn)	TDP1 cell noCPT 23µM, TDP1 cell CPT inconclusive
CS(=O)(=O)c1ccc(NC(=O)CN2C(=O)C3CCCCC3C2=O)cc1 (stereo not drawn)	none
Cc1ccc(Cc2cnc(N3C(=N)SC(C)C3=O)s2)cc1 (stereo not drawn)	RORgamma inh 5.01µM, Gal4-VP16 FLuc 3.16µM, TDP1 cell noCPT inconclusive, TDP1 cell CPT inconclusive
COc1ccc(CNc2cc(-c3cccc(C#N)c3)ncn2)c(OC)c1	RORgamma inh inconclusive, TDP1 cell noCPT inconclusive, TDP1 cell CPT inconclusive (no result: TDP1 inh)
CC1CCCCN1CCNC(=O)c1ccc2c(=O)n(Cc3ccc(Cl)cc3)c(=S)[nH]c2c1 (stereo not drawn)	RORgamma inh 11µM, Gal4-VP16 FLuc inconclusive, TDP1 cell noCPT inconclusive, TDP1 cell CPT inconclusive
CCC(CC)c1nnc(NC(=O)CS(=O)(=O)Cc2ccccc2)s1	none (no result: RORgamma inh, Gal4-VP16 FLuc, TDP1 inh)
O=C(Nc1nnc(Cc2ccccc2)s1)c1ccccc1	RORgamma inh inconclusive
COc1cccc(/C=N/n2c(C)nc3ccccc32)c1OC	RORgamma inh 3.2µM, Gal4-VP16 FLuc 8.9µM, TDP1 cell noCPT inconclusive, TDP1 cell CPT inconclusive
Cc1ccc(Nc2ccc([N+](=O)[O-])nc2[N+](=O)[O-])cc1	RORgamma inh inconclusive, Gal4-VP16 FLuc inconclusive, TDP1 cell noCPT inconclusive, TDP1 cell CPT inconclusive
Cc1ccccc1C(C(=O)NCc1ccco1)N(CC1CCCO1)C(=O)Cn1nnc2ccccc21 (stereo not drawn)	TDP1 cell CPT inconclusive
COc1cc(Cl)c(NC(=O)c2cc(S(=O)(=O)N3CCOCC3)cn2C)c(OC)c1	none (no result: RORgamma inh, Gal4-VP16 FLuc)
CC1CC(C)CN(C(=O)CSC2=Nc3ccccc3C3=NC(Cc4c[nH]c5ccccc45)C(=O)N23)C1 (stereo not drawn)	TDP1 cell noCPT 16µM, TDP1 cell CPT inconclusive
c1ccc2sc(N3CCCCC3)nc2c1	none (no result: RORgamma inh, Gal4-VP16 FLuc, TDP1 inh)
CCOC(=O)c1[nH]c(C)c(C(=O)NCCN2CCOCC2)c1C	none
O=CNc1ccc2c(c1)Cc1cc([N+](=O)[O-])ccc1-2	TDP1 cell noCPT 13µM, TDP1 cell CPT inconclusive (no result: RORgamma inh, Gal4-VP16 FLuc, TDP1 inh)
CCOC(=O)C1=C(C)N=c2s/c(=C\c3cccn3C)c(=O)n2C1c1cccc(OC)c1OC (stereo not drawn)	RORgamma inh inconclusive, Gal4-VP16 FLuc inconclusive, TDP1 cell noCPT 21µM, TDP1 cell CPT inconclusive
Fc1cc(F)cc(NC(=S)Nc2ccccc2N2CCOCC2)c1	RORgamma inh 13µM, TDP1 cell noCPT 26µM
CCOc1ccc(-c2cc(CCCC(=O)NCCc3cc(OC)c(OC)c(OC)c3)no2)cc1	TDP1 cell noCPT inconclusive, TDP1 cell CPT inconclusive (no result: RORgamma inh, Gal4-VP16 FLuc)
CC1=C(C)CS(=O)N(c2ccc(S(N)(=O)=O)cc2)C1 (stereo not drawn)	RORgamma inh 3.5µM, Gal4-VP16 FLuc 4.5µM, TDP1 cell noCPT 23µM, TDP1 cell CPT 13µM
Cc1ccc(N(C(=O)Cn2nnc(-c3cccs3)n2)C(C(=O)NC2CCCC2)c2ccncc2)cc1 (stereo not drawn)	TDP1 cell noCPT 21µM, TDP1 cell CPT 23µM
